Rows were chosen to be rich in hits. Some 1.7% of all compounds tested hit in one or more screens of this group.
Hck-Nef inh: inhibitors of human Hck kinase activated by Nef; P08631; inhibition, % at 20 µM; Recombinant Hck-YEEI plus Nef, Z-Lyte FRET kinase assay; 0.68% of 220,000 active; AID 463187;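 active = Hck-Nef kinase inhibition above about 50%, limit read from the data; inactive = inhibition below that limit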;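 note: 0% = DMSO with Hck plus Nef and 100% = Hck alone without Nef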
Target sequence (P08631 whole entry, looked up): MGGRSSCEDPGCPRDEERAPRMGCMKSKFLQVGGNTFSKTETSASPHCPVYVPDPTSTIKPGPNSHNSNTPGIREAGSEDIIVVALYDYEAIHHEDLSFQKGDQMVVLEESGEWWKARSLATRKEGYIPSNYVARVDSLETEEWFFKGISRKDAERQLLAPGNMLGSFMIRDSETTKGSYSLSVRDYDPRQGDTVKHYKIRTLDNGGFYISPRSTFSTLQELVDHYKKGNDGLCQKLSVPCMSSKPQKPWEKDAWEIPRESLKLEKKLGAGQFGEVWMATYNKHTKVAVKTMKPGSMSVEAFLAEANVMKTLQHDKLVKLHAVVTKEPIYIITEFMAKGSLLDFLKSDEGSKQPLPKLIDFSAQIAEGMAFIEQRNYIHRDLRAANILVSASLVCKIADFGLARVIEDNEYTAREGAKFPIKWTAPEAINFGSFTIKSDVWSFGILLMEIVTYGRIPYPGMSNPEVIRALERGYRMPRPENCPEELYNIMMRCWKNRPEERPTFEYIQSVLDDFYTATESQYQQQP
PREPL inhibitor: inhibitors of human prolyl oligopeptidase-like enzyme PREPL | Q4J6C6 | recombinant PREPL, fluorescence polarization activity-based probe | inhibition, % at 5.96 µM | 0.68% of 320,000 active | AID 2751; in the data active = inhibition above about 43%;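 note: 0% = enzyme with DMSO and 100% = wells lacking enzyme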
Rin1-Abl PPI inh: inhibitors of human Rin1-Abl protein interaction; TR-FRET Rin1/Abl binding, biochemical; inhibition, % at 7.35 µM; 0.4% of 360,000 active; in the data active = inhibition above about 5%, passing the limit was not always enough
LYPLA2 counter: LYPLA2 (human) inhibition in PME1 counter-screen; O95372; recombinant LYPLA2, FP-Rh probe fluorescence polarization; inhibition, % at 5.9 µM; 0.38% of 320,000 active;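 active = inhibition above the screen-wide mean plus 3 SD, limit set per campaign, cut at about 26% in these data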;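 note: 0% = LYPLA2 with DMSO and 100% = wells lacking LYPLA2 enzyme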
Target sequence (O95372 whole entry, looked up): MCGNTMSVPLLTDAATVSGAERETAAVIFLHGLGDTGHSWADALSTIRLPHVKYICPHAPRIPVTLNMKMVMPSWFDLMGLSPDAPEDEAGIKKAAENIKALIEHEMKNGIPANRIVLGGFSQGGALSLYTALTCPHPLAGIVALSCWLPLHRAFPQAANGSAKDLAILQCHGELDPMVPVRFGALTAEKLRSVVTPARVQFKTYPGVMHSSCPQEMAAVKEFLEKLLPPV
LYPLA1 inh: LYPLA1 (human) inhibition in PME1 counter-screen; O75608; recombinant LYPLA1, FP-Rh probe fluorescence polarization; inhibition, % at 5.9 µM; 0.16% of 320,000 active;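 active = inhibition above the mean of all tested compounds plus 3 SD, set per campaign, cut at about 14% in these data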;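 note: inhibitors block serine hydrolase probe labeling of LYPLA1 so polarization falls; 0% = enzyme with DMSO and 100% = wells lacking LYPLA1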
p97 ATPase inh: inhibitors of human p97 ATPase. AID 1481. recombinant p97 ATPase, Kinase-Glo ATP luminescence, 3 h. 0.42% of 220,000 active. inhibition, % at 8 µM. P55072; in the data active = inhibition above about 15%;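 note: 0% = DMSO vehicle and 100% = wells lacking enzyme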
p97 confirm: confirmation of human p97 ATPase inhibitors; shares compounds with p97 ATPase inh; recombinant p97 ATPase, Kinase-Glo ATP luminescence; inhibition, % at 8 µM; 44% of 760 active;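 active = percent inhibition of p97 ATPase above a set limit, the primary screen's mean plus 3 SD, cut at about 15% in these data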;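 note: 0% = DMSO wells and 100% = wells lacking p97 protein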
* hit, by the source's call; . = not tested or not shown.

SMILES | Hck-Nef inh | PREPL inhibitor | Rin1-Abl PPI inh | LYPLA2 counter | LYPLA1 inh | p97 ATPase inh | p97 confirm
COC(=O)c1ccccc1NC(=S)NC(=O)c1ccccc1C | 0.3 | 4.4 | 0.3 | -0.7 | -2.5 | 36.0* | 38.7*
COc1ccc(/C=C2/CCc3ccccc3C2=O)cc1OC | 4.1 | 24.6 | -1.4 | 8.7 | -2.0 | -3.1 | .
Cc1ccc(SCC(=O)NC(=O)c2ccccc2Br)c(C)c1 | . | 3.5 | 2.3 | . | . | . | .
CC1CCN(CC(=O)Nc2sc3c(c2C#N)CCC3)CC1 | 1.7 | 13.5 | 0.5 | 2.0 | -2.5 | 4.2 | .
Cc1[nH]c2ccccc2c1/C=N/NC(=O)CNC(=O)c1cccs1 | 1.2 | -6.3 | -5.1 | -5.4 | -0.7 | -2.1 | .
Cc1cc(C(=O)N/N=C/c2cc(Br)ccc2OC(=O)c2ccccc2Cl)n[nH]1 | 22.4 | -0.5 | -1.8 | -26.7 | -16.1 | 18.4* | 34.8*
O=C(COc1c(Br)cc(Br)c2cccnc12)N1CCCCC1 | -5.4 | 10.5 | -8.9 | -5.3 | -1.9 | -2.7 | .
COc1cc(O)c(CC=C(C)C)c(O)c1C(=O)CCc1ccc(O)cc1 | 33.2 | 0.9 | 2.0 | -27.7 | -22.0 | . | .
COc1ccc(S(=O)(=O)N(CC(=O)NCC2CCCO2)Cc2ccccc2)cc1 (stereo not given) | . | -5.0 | -3.1 | -1.1 | 0.9 | . | .
COC(=O)c1ccccc1NC(=S)NC(=O)c1ccccc1 | 0.5 | 1.4 | 0.2 | -0.3 | -5.5 | 25.6* | 21.1*
CC(=O)Nc1cc(NC(C)=O)cc(C(=O)NCC2(N3CCOCC3)CCCCC2)c1 | . | . | 4.8 | . | . | . | .
CCOC(=O)c1c(N2C(=O)C=CC2=O)sc(C)c1C | -6.1 | 2.5 | -2.4 | -2.6 | -4.0 | 15.2* | 6.5
Cc1[nH]c2ccccc2c1/C=N/NC(=O)c1cccs1 | 27.5 | 13.1 | -2.5 | 1.3 | 0.9 | 16.4* | 22.3*
CCNC(=O)N(C)c1c(CC)nc2ccc(C(=O)N3CCN(C(C)=O)CC3)cn12 | . | . | -1.3 | . | . | . | .
CCC(CC)c1nn2c(N)c(/C=C3\C(C)=Nc4ccccc43)c(=O)nc2s1 | 12.6 | 9.8 | -3.8 | 5.4 | -1.9 | 23.9* | 24.6*
CN1C(=O)C2(c3ccccc31)C1CCCC=C1C(C#N)=C(N)C2(C#N)C#N (stereo not given) | -0.4 | -10.1 | -2.4 | -1.1 | -0.1 | 17.0* | 12.7
CC(C)(C)N1C(=O)Cc2c1nc(N)c1c(N)nc(N3CCCCC3CO)c(C#N)c21 (stereo not given) | 5.4 | 38.8 | 20.1* | 8.6 | 0.6 | 27.7* | 35.5*
O=C(C[n+]1cnn(CC(=O)c2ccc(Cl)cc2Cl)c1)c1ccc([N+](=O)[O-])cc1 | -0.6 | 41.8 | -1.1 | 4.7 | 5.0 | 16.8* | 3.0
Cn1cccc1/C=C1\SC(=Nc2ccc(O)cc2)NC1=O | 25.6 | 12.5 | -4.7 | -2.2 | 2.3 | 16.5* | 23.0*
C#CCOCCOCCOCCNc1nc(N2CCN(C(=O)[C@H]([C@@H](C)CC)n3cc([C@@H](N)CC(C)C)nn3)CC2)nc(N2CCN(C(=O)[C@H](Cc3cc4ccccc4[nH]3)n3cc([C@@H](N)Cc4ccc(O)cc4)nn3)CC2)n1 | -2.4 | 42.8 | . | -0.6 | 0.2 | 6.7 | .
CCN(CC)c1ccc(C=NCCNS(=O)(=O)c2ccc(C)cc2)cc1 | . | 11.8 | 0.7 | 5.6 | 5.1 | . | .
COc1ccc(-c2cc(N)n(S(=O)(=O)c3c(F)c(F)c(F)c(F)c3F)n2)cc1OC | 1.2 | -1.8 | 3.9 | -33.8 | -23.7 | 21.9* | 25.6*
Oc1cccc2cc3cccc(O)c3c(O)c12 | 3.7 | -0.3 | 0.0 | -7.7 | -22.2 | 15.2* | 14.1
CCNc1ccccc(-c2ccc3ccccc3n2)c1=O | 2.8 | 12.8 | -2.3 | -7.4 | -2.0 | 1.6 | .
O=C(Nc1ccc(Br)c2ccccc12)c1ccc2ccccc2c1O | 9.0 | 16.7 | -7.0 | 8.6 | -5.5 | 18.6* | 24.1*
SMILES | Hck-Nef inh | PREPL inhibitor | Rin1-Abl PPI inh | LYPLA2 counter | LYPLA1 inh | p97 ATPase inh | p97 confirm
CCCCOc1ccccc1NC(=O)c1scc2c1OCCO2 | 12.3 | . | 0.5 | . | . | 16.0* | 20.2*
CC(=O)Nc1ccc2c(c1)OCCO2 | 0.8 | -7.4 | 1.6 | 2.9 | 1.5 | 63.2* | 5.0
O=C(C[n+]1cc(-c2ccccc2)n2c1CCCCC2)c1ccc(Cl)cc1 | -0.1 | 40.1 | 0.9 | 5.1 | 2.5 | -7.0 | .
COc1ccc(C(=O)OCC(=O)NC(=O)NC2CCCC2)cc1OC | . | 18.0 | 1.8 | -4.4 | 0.4 | . | .
CC[N+](C)(C)CCN(Cc1ccc(Cl)cc1)c1ccccn1 | 1.6 | 0.5 | 2.1 | -1.0 | 2.5 | 15.0* | 3.5
O=c1[nH]c(CN2CCCCC2)nc2ccccc12 | 0.6 | 13.2 | -1.1 | -9.3 | -1.9 | 25.1* | 2.7
O=C(O)c1ccc(NC2=C/C(=N/S(=O)(=O)c3ccccc3)c3ccccc3C2=O)cc1 | 11.9 | . | 2.1 | . | . | 18.0* | 22.8*
O=C(O)c1cccc(NC2=Nc3cccc4cccc2c34)c1 | 21.3 | 1.2 | -1.1 | -1.1 | -1.2 | 16.0* | 10.0
COc1cc(/C=N/NC(=O)c2cc(-c3ccco3)nc3ccccc23)cc(OC)c1O | 45.8 | 8.8 | -1.0 | -7.8 | -7.2 | 16.2* | 9.3
O=C(NC1CCSc2ccccc21)c1cccc(S(=O)(=O)N2CCOCC2)c1 (stereo not given) | . | -5.6 | 0.8 | -1.4 | 1.5 | . | .
N#CC1=C2SCN(c3ccccc3)CN2C(=O)CC1c1c(Cl)cccc1Cl (stereo not given) | 2.0 | -3.1 | -1.6 | 6.0 | 4.4 | 16.5* | 4.2
CN(C)S(=O)(=O)c1cccc(NC(=O)c2cc(-c3cccs3)nn2-c2ccccc2)c1 | -2.4 | -11.3 | -4.7 | -7.1 | -6.6 | 25.9* | 5.5
O=C(N/N=C/c1c[nH]c2ccccc12)c1cc(-c2ccc(-c3ccccc3)cc2)n[nH]1 | 16.2 | 14.3 | -5.0 | -35.1 | -29.2 | 17.1* | 10.9
CCCCn1c(NC(=O)c2ccco2)c(S(=O)(=O)c2ccc(C)cc2)c2nc3ccccc3nc21 | 48.8 | . | 1.9 | . | . | 27.0* | 8.3
O=C(Cn1nc(-c2ccccc2)ccc1=O)Nc1ccc(-n2cnnn2)cc1 | 10.8 | -51.6 | -1.1 | 0.1 | -1.1 | 5.0 | .
CCn1c(Cc2ccccc2)nnc1SCC(=O)c1c(N)n(C2CC2)c(=O)[nH]c1=O | . | 4.3 | 5.7 | 4.0 | 0.0 | . | .
COc1ccc(CN(C)CC(=O)Nc2ccccc2C(=O)NC2CC2)cc1OC | . | -0.9 | -0.3 | 4.6 | 1.7 | . | .
Cc1ccc2c(C(=O)CN3CCC(C(N)=O)CC3)c(C)[nH]c2c1 | . | 5.0 | -0.5 | -7.9 | -3.3 | . | .
CCOC(=O)c1cc([N+](=O)[O-])c([N+](=O)[O-])cc1NC(C)=O | 7.7 | 2.1 | -2.4 | 7.2 | -1.1 | 15.8* | 35.3*
CCOc1ccc(OCCOC(=O)CNC(=O)c2ccc(Cl)cc2Cl)cc1 | . | 0.9 | 4.7 | -0.5 | -2.1 | . | .
Cc1nn(-c2cccc(Cl)c2)c2c1C(c1cccnc1)C(C#N)=C(N)O2 (stereo not given) | 0.0 | 7.4 | 1.2 | -3.2 | -0.9 | 16.3* | 9.4

Bioassay records: PubChem BioAssay, several laboratories
